Laboratory results from PubChem BioAssay AID588348 (Broad Institute, 2011).
Hit rate of the full screen: of about 1,300 compounds, fewer than 10 were called active.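 How the source made its calls: active means fitted half-maximal dose AC50 no more than ten times the top valid tested dose, with luminescence dropping as dose rises; inconclusive means poor fit, or flat fit with 30 to 70% inhibition; inactive means the rest, signal increases included.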 The list is a sample of the results.

assay: ADP-Glo luciferase interference without Dyrk1A, dose response, artefact control for Dyrk1A inhibitor project, biochemical, luminescence, cherry-pick, set 02 (AID 588348); conditions: ADP-Glo luciferase artifact assay, no Dyrk1A; series mostly up to 12 µM; activity change, negative = inhibition: at the top concentration;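 further: 0% = median of neutral control wells and -100% = median of positive control wells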

Activity change, negative = inhibition, inactive:
COc1c(O)cc2oc(-c3ccc(O)c(O)c3)cc(=O)c2c1O 6.57%, CCN(CC)c1ccc(NC(=O)CCc2nnc3ccc(N4CCCCC4)nn23)c(C)c1 9.92%, CCOC(=O)Cn1c(-c2cccnc2Cl)nc2ccccc21 8.46%, Cc1cc(/C=N/Nc2ccc([N+](=O)[O-])cn2)c(C)n1-c1cccc(C(=O)O)c1 8.55%, Cc1noc(C)c1-c1ccc2ncnc(NC(C)c3ccco3)c2c1 (configuration not stated) 10.7%, COc1ccc2c(Cl)c(C(=O)NCc3ccco3)sc2c1 2.94%, Cc1cccc(-c2nc(Nc3ccc(O)cc3)c3ccccc3n2)c1 8.32%, Oc1ccc(-c2nc3ccccc3nc2-c2ccc(O)cc2O)c(O)c1 6.7%, Oc1ccc(-c2[nH]ncc2-c2nc3ccccc3s2)c(O)c1 8.04%, NC(=S)c1ccc(C(N)=S)o1 8.12%, Nc1nonc1-n1nnc(C(=O)N/N=C\c2ccncc2)c1CN1CCCCC1 6.25%, C=C(C)Cn1c(N2CCN(CC)CC2)nc2c1c(=O)[nH]c(=O)n2C 8.26%, Nc1nc(SCc2ccc([N+](=O)[O-])cc2)c2ncn(C3OC(CO)C(O)C3O)c2n1 (configuration not stated) 7.11%, Nc1nc(NCCCN2CCOCC2)nc(Nc2ccccc2)c1[N+](=O)[O-] 7.41%, Cc1ccc(/C=C(\C#N)C(=O)Nc2cccc3ncccc23)o1 7.8%, CC(=O)Oc1ccc2c(c1)C(=O)c1ccccc1C2=O 8.92%, CCc1cc2c(NC3CCCC3)ncnc2s1 9.96%, COc1ccc(S(=O)(=O)N(C)C[C@H]2Oc3ccc(NS(=O)(=O)c4cccs4)cc3CC(=O)N([C@H](C)CO)C[C@H]2C)cc1 9.41%, COc1ccc2oc(N)c(C=O)c(=O)c2c1 7.76%, COc1ccc2[nH]c(C)c(CCN(Cc3cccs3)C(=S)Nc3ccccc3OC)c2c1 9.48%, NS(=O)(=O)c1ccc(-c2ccc(/C=C3\SC(=O)NC3=O)o2)cc1 5.57%, O=C(NC(Nc1nc2ccc([N+](=O)[O-])cc2s1)(C(F)(F)F)C(F)(F)F)c1ccccc1 18.5%, O=C1/C(=C/c2ccc3c(c2)OCO3)Oc2cc(OCC(=O)N3CC(O)C[C@H]3C(=O)O)ccc21 (some centres not stated) 11.8%, CCOc1cc(/C=C2\SC(N3CCCCC3)=NC2=O)ccc1O 7.18%, CCc1n[nH]c(=S)n1/N=C/c1c[nH]c2ccc(Br)cc12 7.76%, CC(=O)C1C(c2ccc(Cl)cc2)NC(=O)NC1(O)C(F)(F)F (configuration not stated) 6%, CC(=O)Nc1cccc(-c2cnc3ccccc3n2)c1 13.1%, Oc1ccc(-c2csc(Nc3cccnc3)n2)cc1 8.19%, CCOCCCNC(=O)C(NC(=O)c1ccc(=O)[nH]c1)c1ccc(Cl)cc1 (configuration not stated) 7.16%, CN1c2ccc(C=O)c3c(C=O)ccc(c23)N(C)C1(C)C 8.18%, O=C1N=C(N2CCc3ccccc3C2)S/C1=C\c1ccc(O)cc1 6.19%, O=C(NCCc1ccccc1)C1CCN(S(=O)(=O)c2ccc(Br)s2)CC1 11%, CCn1c(NC(=O)c2ccccc2)c(-c2cccs2)c(=O)c2ccccc21 7.02%, COc1cccc(C(=O)NNC(=O)/C=C/c2ccccc2)c1 9.62%, C[C@@H]1O[C@@H](OC[C@H]2O[C@@H](Oc3c(-c4ccc(O)cc4)oc4cc(O)cc(O)c4c3=O)[C@H](O)[C@@H](O)[C@@H]2O)[C@H](O)[C@H](O)[C@H]1O 10.5%, Cc1noc(NS(=O)(=O)c2ccc(NC(=O)c3oc4ccc(F)cc4c3C)cc2)c1C 8.7%, COc1cc(O)c2c(=O)c3c(O)c(O)ccc3oc2c1OC 7.64%
